Consider 59 molecules from PubChem BioAssay.

Each structure is given as a SMILES string.

Assay [1] addresses Tumor necrosis factor receptor superfamily member 10B (Homo sapiens) (UniProt O14763). Kind of assay: viability loss of caspase-8 NB7 cells with TRAIL – with/without TRAIL, luminescence panel, confirmation (AID 651596). As to conditions: NB7 neuroblastoma + caspase-8, TRAIL sensitization, NB7 Caspase-8, with TRAIL, mean of runs, at 10 µM, stronger effect = higher value.
Assay in assay [2]: as above
As to conditions: NB7 neuroblastoma + caspase-8, without TRAIL, NB7 Caspase-8, without TRAIL, mean of runs, at 10 µM.

Sequence of Tumor necrosis factor receptor superfamily member 10B (Homo sapiens) (O14763 whole entry, looked up): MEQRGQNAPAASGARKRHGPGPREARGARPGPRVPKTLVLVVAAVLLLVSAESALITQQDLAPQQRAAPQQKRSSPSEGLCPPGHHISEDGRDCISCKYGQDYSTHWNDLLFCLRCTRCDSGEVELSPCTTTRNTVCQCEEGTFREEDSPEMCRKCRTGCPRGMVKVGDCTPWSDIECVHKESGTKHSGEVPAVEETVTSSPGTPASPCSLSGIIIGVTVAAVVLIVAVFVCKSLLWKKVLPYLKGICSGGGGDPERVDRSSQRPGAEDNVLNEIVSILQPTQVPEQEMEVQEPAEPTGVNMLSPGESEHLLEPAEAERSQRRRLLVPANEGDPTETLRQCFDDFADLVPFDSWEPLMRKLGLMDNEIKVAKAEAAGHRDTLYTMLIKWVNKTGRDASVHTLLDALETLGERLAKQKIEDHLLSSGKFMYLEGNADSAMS

As to `CCOc1ccc(C(=O)Nc2ccc3c(c2)OCCO3)cc1`, the activity in assay [1] was 70.5%; in assay [2], 61.4%.
`CCCCNC(=O)c1cn(C)c2ccc(S(=O)(=O)N3CC(C)CC(C)C3)cc2c1=O` (stereo not drawn): the figures for the activity in assay [1] and in assay [2] were 42.1% and 41.5%, respectively.
Take `CCOc1ccc2nc(N3C(=O)CNC3=S)sc2c1`: the activity was determined as 65.2% in assay [1] and 60.6% in assay [2].
On the same counts, the results for `CCOC(=O)c1cn(-c2ccc(F)c(F)c2F)c2c(F)c(F)c(F)cc2c1=O` are 64% and 41.5%.
On to `CCOc1ccc(C(=O)Nc2ccc3[nH]ncc3c2)cc1`, for which the activity in assay [1] was determined as 82.6%; in assay [2], 82.7%.
With `COc1ccc(/C=C/c2nc3ccccc3c(=O)o2)cc1`, the activity worked out at 83.2% in assay [1] and 83.6% in assay [2].
Taken in the same sequence, the figures for `COc1cccc(C(=O)Cn2c(=N)n(C)c3ccccc32)c1` were 65.8% and 66.2%.
For the molecule `O=C(Nc1cc2ccccc2oc1=O)c1ccccc1`, the activity amounted to 54.1% in assay [1] and 52% in assay [2].
As to `Cc1ccc(-c2nn(-c3ccccc3)cc2NC(=O)CCl)cc1`, the results for the activity in assay [1] and in assay [2] were 94% and 95%, respectively.
In the case of `CCCCn1c(SCC(=O)Nc2nnc(CC)s2)nc2c1c(=O)n(C)c(=O)n2C`, the results for the activity in assay [1] and in assay [2] were 68% and 70.1%, respectively.
On the same counts, the results for `O=C(N/N=C/c1ccc2ncccc2c1)c1ccco1` are 75.7% and 70.7%.
For the molecule `Cc1cccc2sc(NNC(=O)c3ccc(S(=O)(=O)N4CC(C)CC(C)C4)cc3)nc12` (stereo not drawn), the values for the activity in assay [1] and in assay [2] were 55.6% and 49.8%, respectively.
Regarding `COc1ccccc1-c1nc(-c2ccccn2)no1`, the activity in assay [1] is 76.7%; in assay [2] it was 72.7%.
As to `Cc1ccccc1C(=O)O/N=C(\N)Cc1cccs1`, the activity in assay [1] is 98%; in assay [2], 96.6%.
With `Cc1cc(C)cc(C(=O)O/N=C(\N)c2ccc(Br)cc2)c1`, the activity in assay [1] and in assay [2] was 89.5% each time.
Consider `Nc1nn2cc(-c3ccccc3)nc2c2ccccc12`, for which the results for the activity in assay [1] and in assay [2] were 54.7% and 53.4%, respectively.
For the molecule `CC(C)OC(=O)c1sc2nc(-c3ccccc3)ccc2c1N`, the activity in assay [1] was found to be 58.5%; in assay [2] it was 60.3%.
`CNc1nnc(-c2ccc(N(C)C)cc2)s1`: the activity in assay [1] was found to be 73.4%; in assay [2], 61.2%.
Turning to `C=C1CCc2c([nH]c3ccc(OCC(C)C)cc23)C1=O`, the activity in assay [1] was determined as 91.8%; in assay [2], 99.2%.
In the case of `COc1ccc(/C=C/c2cc(-c3ccc(C)cc3)o[n+]2C)cc1`, the activity came out at 81.8% in assay [1] and 90.6% in assay [2].
Regarding `CC(=O)Oc1ccc(/C=C/c2nc3ccccc3c(=O)o2)cc1`, the activity in assay [1] was determined as 80.2%; in assay [2], 75.2%.
For `COc1ccc(/C(N)=N/OC(=O)CC2CCCCC2)cc1OC`, the activity in assay [1] came to 83.4%; in assay [2] it was 78.2%.
Turning to `O=C(Nc1cccc(O)c1)c1noc2c1CCc1ccccc1-2`, the activity in assay [1] came to 76.6%; in assay [2], 67.1%.
On to `Cc1scc(C(=O)N/N=C/c2ccsc2)c1C`, for which the activity stood at 58.1% in assay [1] and 63.5% in assay [2].
On the same counts, the results for `Cc1nc(NC(=S)NC(=O)c2ccccc2)sc1C` are 57.1% and 57%.
For the molecule `COc1ccc2c(=O)c(-c3nc(C)cs3)coc2c1`, the activity in assay [1] came out at 69.9%; in assay [2], 71.6%.
Regarding `C[C@H](NC(=O)c1ncn2c1c(=O)[nH]c1ccc(Br)cc12)c1ccccc1`, the activity in assay [1] is 27.2%; in assay [2] it was 7.95%.
`N#Cc1ccc(NC(=O)Nc2ccc(Cl)cc2)cc1`: the results for the activity in assay [1] and in assay [2] were 81% and 65.3%, respectively.
Take `Nc1nc2ccccc2n1C(=O)c1ccccc1`: the activity in assay [1] turned out to be 87.9%; in assay [2], 85.9%.
Taken in the same sequence, the figures for `COc1cc2c3nnc(-c4ccc(F)cc4)c-3cn(Cc3cccc(C)c3)c2cc1OC` were 48.9% and 67%.
On the same counts, the results for `O=C1CCC(=O)N1c1ccc(-c2nc3ccccc3s2)cc1` are 76.8% and 41%.
As for `Cc1cccc(-c2noc(-c3csc([C@@H]4C[C@H](O)[C@@H](CO)O4)n3)n2)c1`, the results for the activity in assay [1] and in assay [2] were 36.7% and 29.3%, respectively.
For the molecule `CN(C)c1ccc(-c2nc3ccccc3c(=O)[nH]2)cc1`, the results for the activity in assay [1] and in assay [2] were 91.9% and 92.5%, respectively.
In the case of `COc1ccccc1N1CCN(c2ccc3ccccc3n2)CC1`, the figures for the activity in assay [1] and in assay [2] were 38.5% and 24.1%, respectively.
For `COc1ccc(/C=N/Nc2nnc(Cc3ccccc3)c(=O)[nH]2)cc1OC`, the results for the activity in assay [1] and in assay [2] were 60.6% and 59.2%, respectively.
As for `Cc1nc(-c2ccc(C(=O)Nc3ccccc3F)cc2)cs1`, the values for the activity in assay [1] and in assay [2] were 81.9% and 84.3%, respectively.
As to `COc1ccc2sc(N(CCCN(C)C)C(=O)c3ccc(S(=O)(=O)N4CCc5ccccc5C4)cc3)nc2c1`, the results for the activity in assay [1] and in assay [2] were 82.4% and 69.3%, respectively.
On the same counts, the results for `Fc1cccc(C2NN=C(c3ccccc3)S2)c1` (stereo not drawn) are 58.6% and 58.5%.
Turning to `O=C(C#Cc1ccccc1)c1ccccc1`, the activity in assay [1] was 54%; in assay [2], 96.6%.
With `Cc1ccc(NC(=O)c2ccc3c(c2)OCCO3)nc1`, the figures for the activity in assay [1] and in assay [2] were 76.8% and 77.2%, respectively.
As to `CC(=O)Nc1cccc(-c2csc(Nc3ccc(C)cn3)n2)c1`, the activity in assay [1] was found to be 49.5%; in assay [2] it was 30.4%.
On the same counts, the results for `Cc1ccc2nc(NC(=S)NC(=O)c3cccs3)sc2c1` are 82.5% and 74.8%.
As to `COn1c(SCc2ccccc2)nc2ccccc2c1=O`, the activity in assay [1] is 65.3%; in assay [2], 59.9%.
On to `O=C(Oc1ccc2ccccc2c1Cl)N1CCCCCC1`, for which the activity was determined as 20.1% in assay [1] and 12.2% in assay [2].
On the same counts, the results for `CCCOc1ccc(-c2cn3ccccc3n2)cc1` are 92.7% and 91.2%.
As for `COc1ccc(CSc2nc3ccccc3[nH]2)cc1`, the activity is 70.8% in assay [1] and 83.3% in assay [2].
On the same counts, the results for `Cc1ccc(C(=O)N/C(=C\c2ccc(-c3ccccc3[N+](=O)[O-])o2)C(=O)NCCN(C)C)cc1` are 42% and 99.7%.
For the molecule `N#Cc1nc(Nc2cccc(Cl)c2)c2ncn(C3CCCC3)c2n1`, the values for the activity in assay [1] and in assay [2] were 76.7% and 57.3%, respectively.
For `Nc1nc(=S)c2ncn(C3OC(CO)C(O)C3O)c2[nH]1` (stereo not drawn), the activity in assay [1] amounted to 9.65%; in assay [2] it was 6.78%.
With `COc1cccc(N2C(N)=NC(N)=NC2(C)C)c1`, the values for the activity in assay [1] and in assay [2] were 79.7% and 85%, respectively.
Consider `O=c1c2[nH]c3ccc(F)cc3c2ncn1C1CCCCC1`, for which the activity was determined as 59.1% in assay [1] and 49.5% in assay [2].
Take `O=c1[nH]c2ccccc2nc1/C=C/c1ccc(Cl)cc1`: the results for the activity in assay [1] and in assay [2] were 64.9% and 74.2%, respectively.
As for `CNC(=O)c1cc(Oc2ccc(NC(=O)Nc3ccc(Cl)c(C(F)(F)F)c3)cc2)ccn1`, the activity is 88.9% in assay [1] and 63.2% in assay [2].
On the same counts, the results for `O=c1cc(-c2ccccc2)oc2ccc3ccccc3c12` are 92.2% and 90.1%.
`CSc1nnc(NC(=O)c2nc(S(=O)(=O)Cc3cccc(C)c3)ncc2Cl)s1`: the activity in assay [1] was determined as 93%; in assay [2], 88.3%.
`COc1ccc(NC(=O)c2cccc(N3C(=O)c4ccc(C(=O)Nc5ccc(OC)c(O)c5)cc4C3=O)c2)cc1O`: the activity was 71.7% in assay [1] and 85.6% in assay [2].
On the same counts, the results for `CC1(C)N=C(N)N=C(N)N1c1ccc(OCC(=O)N2CCOCC2)cc1` are 62.7% and 87.2%.
As for `O=C(Nc1cnn(C23CC4CC(CC(C4)C2)C3)c1)c1cnn2c(C(F)(F)F)cc(-c3ccco3)nc12`, the activity stood at 76.4% in assay [1] and 70.3% in assay [2].
Taken in the same sequence, the figures for `Cc1ccccc1C(=O)Nc1nnc(SCC(=O)NCc2ccco2)s1` were 61.1% and 58.2%.
